Measured values from PubChem BioAssay (NCATS).
Results filed as inconclusive are left out. Entries that show only a call come without a potency. Calls of active or inactive are those of the source. Calls follow the shape of the dose curve; as a rule, active = well fitted cell-killing curve with a large enough effect; inconclusive = small, poorly fitted or top-dose-only effect, or effect the other way; inactive = no such curve, though single readings can be large or run the other way.

Assay: Quantitative High-Throughput drug screen in 47 multiple myeloma cell lines against the NCATS MIPE library collection: FR4_PLB cell viability assay (AID 1918924; also: nearly all actives have a fitted effect of over 35% in size)
Settings: FR4_PLB myeloma cells viability, CellTiter-Glo ATP, 48 h; series mostly up to 45.8 µM
How it was run: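 We plated 500 myeloma cells per well, pinned in MIPE 4.0 compounds, and incubated for 48 hours at 37C. ATP was then quantified with CellTiter-Glo, with DMSO and media-only wells defining 100% and 0%.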

Row | SMILES | Potency
1 | Cn1c(=O)c2[nH]cnc2n(C)c1=O | inactive
2 | COc1ccc2c(c1)c(CC(=O)O)c(C)n2C(=O)c1ccc(Cl)cc1 | inactive
3 | C[C@](N)(Cc1ccc(O)c(O)c1)C(=O)O | inactive
4 | O=C(C1CCCCC1)N1CC(=O)N2CCc3ccccc3C2C1 (stereo not drawn) | inactive
5 | CCC1(c2ccccc2)C(=O)NCNC1=O | inactive
6 | CN(C)CCOC(c1ccccc1)c1ccccc1 | inactive

Assay: Quantitative High-Throughput drug screen in 47 multiple myeloma cell lines against the NCATS MIPE library collection: Delta47_JCRB cell viability assay (AID 1918925; also: nearly all actives have a fitted effect of over 45% in size; also: potency is read from the fitted curve at half-maximal effect)
Settings: Delta47 myeloma viability, CellTiter-Glo ATP, 48 h; series mostly up to 45.8 µM
How it was run: (§1)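 Luminescent ATP measurement with CellTiter-Glo gives viability, scaled between DMSO-only wells (100%) and media-only wells (0%). Cells, 500 per well, faced library compounds for 48 hours at 37C.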

Row | SMILES | Potency
7 | CN(C)C(=N)N=C(N)N | inactive
8 | C[C@@H]1CC(=O)NN=C1c1ccc(NN=C(C#N)C#N)cc1 | 18.7 µM (active)
9 | Cn1c(=O)c2[nH]cnc2n(C)c1=O | inactive
10 | CCC1(c2ccccc2)C(=O)NCNC1=O | 2.96 µM (active)
11 | CN(C)CCOC(c1ccccc1)c1ccccc1 | 8.33 µM (active)

Assay: Quantitative High-Throughput drug screen in 47 multiple myeloma cell lines against the NCATS MIPE library collection: EJM_DSMZ cell viability assay (AID 1918926; also: nearly all actives have a fitted effect of over 30% in size; also: potency is read from the fitted curve at half-maximal effect)
Settings: EJM myeloma cell viability, CellTiter-Glo ATP, 48 h; series mostly up to 45.8 µM
How it was run: as §1

Row | SMILES | Potency
12 | CC[N+](CC)(CC)CCOc1cccc(OCC[N+](CC)(CC)CC)c1OCC[N+](CC)(CC)CC | inactive
13 | Clc1ccc2nsnc2c1NC1=NCCN1 | inactive
14 | Cc1cc(C(C)(C)C)cc(C)c1CC1=NCCN1 | inactive
15 | Clc1ccccc1C(c1ccccc1)(c1ccccc1)n1ccnc1 | inactive
16 | CN(C)C(=N)N=C(N)N | inactive
17 | COc1cc2nc(N(C)CCCNC(=O)C3CCCO3)nc(N)c2cc1OC (stereo not drawn) | inactive
18 | CC(C)NCC(O)c1ccc(O)c(O)c1 (stereo not drawn) | 14.8 µM (active)
19 | CC(C)C(=O)Nc1ccc([N+](=O)[O-])c(C(F)(F)F)c1 | 1.48 µM (active)
20 | CCOC(=O)Nc1ccc(NCc2ccc(F)cc2)nc1N | inactive
21 | Cc1ccccc1N1C(=O)c2cc(S(N)(=O)=O)c(Cl)cc2NC1C (stereo not drawn) | inactive
22 | Cn1c(=O)c2[nH]cnc2n(C)c1=O | inactive
23 | COc1ccc2[nH]cc(CCNC(C)=O)c2c1 | inactive
24 | CN1CCN(CCCN2c3ccccc3Sc3ccc(Cl)cc32)CC1 | 23.5 µM (active)
25 | CS(=O)(=O)CCNCc1ccc(-c2ccc3ncnc(Nc4ccc(OCc5cccc(F)c5)c(Cl)c4)c3c2)o1 | 0.0235 µM (active)
26 | O=c1c(-c2ccc(O)cc2)coc2cc(O)cc(O)c12 | inactive
27 | O=C(C1CCCCC1)N1CC(=O)N2CCc3ccccc3C2C1 (stereo not drawn) | inactive
28 | NCCS(=O)(=O)O | inactive
29 | Cn1cnc2c1c(=O)[nH]c(=O)n2C | 20.9 µM (active)
30 | NCCc1cnc[nH]1 | 14.8 µM (active)
31 | NCCCCCC(=O)O | inactive
32 | CCC1(c2ccccc2)C(=O)NCNC1=O | inactive
33 | CN(C)CCOC(c1ccccc1)c1ccccc1 | inactive
